Source: PubChem BioAssay
This excerpt belongs to a sample that is enriched for hits.
KDM5B inhibitor: KDM5B demethylase inhibition. Q9UGL1. KDM5B demethylase, FDH-coupled NADH fluorescence (FDH is formaldehyde dehydrogenase). Potency, µM (top dose mostly 57.7 µM), actives largely listed as inhibitors. 220,000 tested, 2.6% active. AID 1347165; active = well fitted inhibition curve with a large enough effect; note: 0% is about no effect; nearly all actives have a fitted effect of over 70% in size
Target sequence (Q9UGL1 whole entry, looked up): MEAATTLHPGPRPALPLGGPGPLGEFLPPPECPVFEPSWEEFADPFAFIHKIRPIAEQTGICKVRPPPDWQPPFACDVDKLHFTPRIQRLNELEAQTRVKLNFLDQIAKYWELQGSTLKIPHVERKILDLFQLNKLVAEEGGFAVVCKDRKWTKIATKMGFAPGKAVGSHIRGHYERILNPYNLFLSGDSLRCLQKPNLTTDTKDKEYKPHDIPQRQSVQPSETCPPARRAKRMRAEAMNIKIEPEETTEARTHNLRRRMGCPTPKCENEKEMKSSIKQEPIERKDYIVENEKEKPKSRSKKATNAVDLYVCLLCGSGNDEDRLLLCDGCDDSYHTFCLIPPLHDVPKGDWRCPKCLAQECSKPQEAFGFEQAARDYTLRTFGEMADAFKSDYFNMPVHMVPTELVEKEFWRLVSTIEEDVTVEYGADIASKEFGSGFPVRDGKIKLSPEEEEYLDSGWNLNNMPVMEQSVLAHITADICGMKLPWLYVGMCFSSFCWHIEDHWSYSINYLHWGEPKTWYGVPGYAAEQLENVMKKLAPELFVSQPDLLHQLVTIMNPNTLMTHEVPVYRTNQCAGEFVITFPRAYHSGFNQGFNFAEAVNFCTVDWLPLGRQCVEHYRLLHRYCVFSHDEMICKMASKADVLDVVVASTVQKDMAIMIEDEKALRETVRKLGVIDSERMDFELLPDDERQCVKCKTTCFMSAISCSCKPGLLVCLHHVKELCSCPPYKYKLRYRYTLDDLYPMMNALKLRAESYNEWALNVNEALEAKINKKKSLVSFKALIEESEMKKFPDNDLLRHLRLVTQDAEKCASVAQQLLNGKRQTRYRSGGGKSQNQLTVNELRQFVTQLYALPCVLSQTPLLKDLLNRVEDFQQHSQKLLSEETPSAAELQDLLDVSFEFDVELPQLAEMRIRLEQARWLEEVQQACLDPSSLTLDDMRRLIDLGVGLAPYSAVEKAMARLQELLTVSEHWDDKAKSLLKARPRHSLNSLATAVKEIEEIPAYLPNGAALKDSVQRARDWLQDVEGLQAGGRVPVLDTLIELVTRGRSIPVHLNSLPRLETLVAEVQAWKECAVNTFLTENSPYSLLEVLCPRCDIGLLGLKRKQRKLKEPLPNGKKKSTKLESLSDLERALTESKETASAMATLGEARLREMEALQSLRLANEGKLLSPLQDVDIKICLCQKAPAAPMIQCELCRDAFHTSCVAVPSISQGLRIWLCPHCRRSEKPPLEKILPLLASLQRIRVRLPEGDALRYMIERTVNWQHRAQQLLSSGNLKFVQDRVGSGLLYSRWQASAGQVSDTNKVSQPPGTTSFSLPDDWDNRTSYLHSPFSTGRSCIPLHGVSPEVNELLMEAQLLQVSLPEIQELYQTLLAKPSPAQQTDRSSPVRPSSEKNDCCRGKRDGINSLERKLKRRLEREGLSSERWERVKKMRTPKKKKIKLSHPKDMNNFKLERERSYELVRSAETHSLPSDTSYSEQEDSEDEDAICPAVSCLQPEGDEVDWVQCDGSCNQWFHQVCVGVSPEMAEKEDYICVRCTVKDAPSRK
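Compound dilutions met 200 nM (final) KDM5BΔAP for 10 min at room temperature before substrate addition. The substrate mix held 12.5 µM H3K4me3 with cofactors 25 µM α-ketoglutarate and 50 µM Fe²⁺. NADH signal gain over 30 min defined activity.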
Numbers without * were called inactive; i = inactive; ! = not confirmed by another sample. Potency is the fitted concentration of half-maximal effect.

SMILES	KDM5B inhibitor
O=C(Nc1nnc(-c2ccc(Cl)cc2)o1)C1CCN(S(=O)(=O)c2ccc3ccccc3c2)CC1	i
O=C1C[C@@H]2CCN(C(=O)COc3ccccc3)C[C@@H]2CCN1Cc1ccc2c(c1)OCO2	i
COCCN1CCC(N2CCN(C(=O)c3ccc(Cl)s3)CC2)C1=O (stereo not given)	i
Cc1nn(C)c(C)c1CCC(=O)N[C@@H]1CN(c2ccncn2)C[C@H]1CN(C)C	i
Cc1nn(CC(=O)Nc2ccc(Br)cc2Cl)c(=O)c(C#N)c1C	i
CN1CCCC2(C1)CN(Cc1cccnc1)c1ccc(C(=O)NCc3cccs3)cc12 (stereo not given)	i
Cc1ccc(N2C(=O)N(Cc3ccc4c(c3)OCO4)c3ccccc3S2(=O)=O)c(C)c1	i
CCOC(=O)c1c(NC(=O)N2CCN(CC)CC2)sc(C)c1C	i
Cc1ccc(C(=O)NC2CCCN(c3cc(-c4ccccc4)[nH]n3)C2)cn1 (stereo not given)	i
Cc1cc(C)n(-c2nc(-c3ccccc3)cc(=O)n2CC(=O)Nc2cccc(C)c2C)n1	i
O=C1C(c2ccccc2)=S=C2c3ccccc3-c3ccccc3N12	i
Cc1ccccc1COc1ccccc1C(=O)OCc1ccc(-c2ccccc2)cc1	i
c1cc(CNC[C@H]2Cn3cc(-c4ccc5c(c4)OCCCO5)nc3CO2)ccn1	i
COCCN(Cc1ccsc1)Cc1cn[nH]c1-c1ccc(F)cc1	i
CNC(=O)[C@@H]1CN(S(=O)(=O)c2cccc(Cl)c2)C[C@H]1C1CCN(C)CC1	i
N#Cc1cccc(CN2CCC[C@H]2c2nc(-c3cncnc3N)no2)c1	i
CN1CCc2[nH]cnc2C12CCN(C(=O)c1cccc(-n3cccn3)c1)CC2	i
COc1cccc(-c2nccc3c(=O)cc(N4CCOCC4)oc23)c1	35.5µM*
O=C(NNC1CC(=O)N(c2ccccc2)C1=O)c1cccnc1 (stereo not given)	i
CCC(CC)NC(=O)c1cccc(F)c1	i
COc1cc(-c2cccs2)cc2c1OCCN(C(=O)C(C)Cn1cncn1)C2 (stereo not given)	i
CC(C)C(=O)NC(Nc1cccc2ccccc12)C(Cl)(Cl)Cl (stereo not given)	i
CCN(CC)c1ccc(C(=O)NNC(=S)NCCOC)cc1	i
CN1CCOc2c(C(=O)NCCN3CCNC3=O)cc(-c3ccc(O)c(F)c3)cc21	35.5µM*
Cc1ccc(F)cc1S(=O)(=O)NC1CCN(c2ccc(=O)n(CC3CC3)n2)CC1	28.2µM*
SMILES	KDM5B inhibitor
Cc1cccc2nnc(N3CCN(C(=O)c4ccco4)CC3)n12	22.4µM*
O=C(Nc1c(NC2CCCC2)c2ccccc2oc1=O)c1cccc(Cl)c1	i
O=C(c1cccc2[nH]ccc12)N1CC[C@@H]2COCCN(Cc3ccncc3)[C@@H]2C1	28.2µM*
COCC(=O)N[C@H]1CO[C@H]2[C@@H]1OC[C@H]2O	i
COc1cccc(NC(=O)c2cc3c(s2)-c2ccc(Cl)cc2S(=O)(=O)C3)c1	i
Cc1ccc(NC(=O)CSc2ncc(-c3ccc(F)cc3)o2)c(C)c1	i
C[S+](=O)([O-])Nc1cccc(-c2cc3c(ccn3Cc3ccncc3)c(N3CCOCC3)n2)c1	3.16µM*
CCC[C@H]1CN(C(=O)c2ccc3c(c2)nc(NCCOC)n3C)C[C@@H]1N	i
CC(C)C(=O)N1CCC(NC(=O)CCn2ccc3ccccc32)CC1	i
CC(=O)Nc1cccc(-c2cc(-c3ccncc3)c3cncn3c2)c1	i
O=C(NCc1cccc(C(F)(F)F)c1)c1ccc2nccn2c1	35.5µM*
O=C(NC1CCCc2ccccc21)C(c1ccccc1)c1ccccc1 (stereo not given)	i
COc1ccccc1C(=O)NC1CCN(c2cc(-c3cccs3)[nH]n2)C1 (stereo not given)	15.8µM*
COC(=O)c1c(C)[nH]c(C(=O)C(C)OC(=O)c2ccc(O)cc2)c1C (stereo not given)	i
COc1ccc(CNC(=O)c2nc(-c3ccccc3)oc2C)cc1OC	i
C#CCNC(=O)N1CCN(c2cccc(Cl)c2)CC1	i
CC(=O)c1cccc(NC(=O)Cc2c(C)[nH]n(-c3nc(-c4ccc(Cl)cc4)cs3)c2=O)c1	i
CC1CCCc2c1nc1sc3c(c1c2-c1ccc(Cl)cc1)CCC3 (stereo not given)	i
Cc1cn2nc(C(=O)Nc3ccc(F)c(F)c3)cc2c(N(C)Cc2ccccc2)n1	31.6µM*
COc1ccc(-c2noc([C@@H]3C[C@@H](O)CN3C3CCCCC3)n2)cc1	i
CC(C)C[C@@H]1N[C@H](C(=O)NCC2CC2)Cc2cn(Cc3ccncc3)c3cccc1c23	i
Cc1ccccc1C(=O)NCCC1=CCCCC1	i
O=C1NC2(CCN(Cc3ccc(OC(F)(F)F)cc3)CC2)COc2ccccc21	i
COCc1ccc2c(c1)c(OC(C)(C)C(=O)Nc1ccn(C)n1)nn2Cc1ccccc1	i
Cn1cnc(S(=O)(=O)NCC2Cn3cccc3CN2Cc2ccccc2)c1 (stereo not given)	28.2µM*
SMILES	KDM5B inhibitor
Cc1cccc(C(=O)OCc2ccc(-c3ccccc3)cc2)n1	i
COc1ccc(C(=O)NC2CCN(c3cnn(C)c(=O)c3)CC2)cc1OC	i
NC(=O)c1ccc(NC(=O)c2ccc3nc(-n4cccc4)sc3c2)cc1	i
CCCNc1c(NC(=O)c2ccccc2OCC)c(=O)oc2ccccc12	i
Cc1ccc2nc(C(=O)N(C)Cc3cc(-c4cccnc4)no3)cn2c1	i
c1ccc(-c2noc(-c3nc(C4CC4)no3)n2)cc1	i
O=C(CC1COCCN1C(=O)c1ccc2nccnc2c1)N1CCCC1 (stereo not given)	i
CC(=O)N1CCN(c2cncc(C(=O)N3CCOCC3)n2)CC(O)C1 (stereo not given)	22.4µM*
CSc1ccc(/C=C2\COc3ccccc3C2=O)cc1	i
COc1ccc(-c2nnc([C@H]3CCN(Cc4ncc[nH]4)C3)o2)cc1	35.5µM*
CC(=O)c1ccc(NC(=S)NCCc2ccc(Cl)cc2)cc1	i
COc1cccc(Nc2nc(-c3ccc4c(c3)CC(C)N4S(C)(=O)=O)cs2)c1 (stereo not given)	i
COc1ccccc1CN1CCc2ncc(C(=O)Nc3ccccc3)n2CC1	i
O=C(c1ccccc1)N1CCC(Oc2ccccc2)C1 (stereo not given)	i
C[S+](=O)([O-])N1CCC(Cn2ccc3c(N4CCOCC4)nc(-c4cccc(C(N)=O)c4)cc32)CC1	i
O=C1NCCCCCN(S(=O)(=O)c2ccccc2)[C@H]2CCCC[C@@H]12	i
Cc1ccccc1-c1cnc2[nH]cc(CC(=O)NCc3ccccc3)c2c1	i
Cc1cc2cc(CNC(=O)COc3ccccc3)ccc2n1C	i
CN1Cc2ccc(N3CCOCC3)nc2C(C)(C(=O)NCCCn2ccnc2)C1 (stereo not given)	31.6µM*
O=C(Nc1ccccc1)N1CCC(N2CCN(Cc3ccccn3)C(=O)C2=O)CC1	i
COc1ccc(S(=O)(=O)c2cc3cc(C)ccc3oc2=O)cc1	i
COc1cccc(Cc2nc(C3CC(=O)N(Cc4ccccc4OC)C3)no2)c1 (stereo not given)	i
CCOc1ccccc1C(=O)N[C@@H]1CN(C)C[C@H]1CN(C)C	i
COC(=O)c1ccc(C[N+]2(C)CCCCC2)cc1	i
COc1ccc(CN2CCc3oc(C)c(C(=O)NCc4cccnc4)c3C2)cc1	i
SMILES	KDM5B inhibitor
CC(C)(C)C(=O)NC(Nc1ccccc1)C(Cl)(Cl)Cl (stereo not given)	i
CCc1nnc(CN(CC)C(=O)c2cc(S(N)(=O)=O)ccc2F)o1	i
O=C1c2cnc(-c3ccoc3)nc2OCCN1Cc1ccc(F)cc1F	35.5µM*
COc1ccc(-c2nn(-c3ccccc3)cc2CN2CCCC(C)(O)C2)c(F)c1 (stereo not given)	i
CC(C)CNC(=O)c1cc(C2CC2)nc2onc(C3CCNC3)c12 (stereo not given)	100µM*
COc1ccccc1-c1ccc2ncc(Nc3ccc4c(c3)OCO4)n2n1	i
